Screening data from PubChem.
Hits are enriched below; roughly 7.6% of the tested compounds scored in any of these assays.
SW480 rereplic: induces DNA re-replication in SW480 colon adenocarcinoma cells; SW480 DNA re-replication, Hoechst DNA content imaging, 48 h; Potency, µM (doses to about 46.1 µM), for inactives: top-dose re-replication activation, usual class: activators; 1.8% of 340,000 active; AID 624297; further: potency means the concentration at half of the fitted maximal effect; % of control where 0% means no effect; nearly all actives have a fitted effect of over 55% in size
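Readout is total intensity of Hoechst-stained nuclei, excited at 405 nm and collected at 500-530 nm. Compound treatment lasted 48 hr at 37 C in 5% CO2 before staining.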
hERG WT inh: KCNH2 (human, wildtype) channel inhibition; activity change, % at 1.84 µM; U2OS, BacMam KCNH2, thallium flux FluxOr; active compounds read low; Q12809; 0.37% of 340,000 active;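 active means maximum activity change below -70%; inconclusive means maximum activity change between -70% and -50%; inactive means maximum activity change above -50%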; further: on the % scale 0 is the no-effect control and ±100 the full control effect
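U2OS cells transduced with wild-type KCNH2 virus are loaded with FluxOr dye for 45 min, and thallium flux is measured in kinetic reads before and after stimulation buffer. Rate constants are normalized to DMSO controls.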
KCNH2 3.1 block: blocks the human KCNH2 3.1 channel isoform | U2OS KCNH2 3.1, thallium flux FluxOr; active compounds read low | activity change, % (tested at about 1.8 µM) | 0.95% of 340,000 active;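 active means maximum activity change below -70%; inconclusive means maximum activity change from -70% to -50%; inactive means maximum activity change above -50%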;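 further: thallium influx rate constant from kinetic fluorescence after stimulation buffer; on the % scale 0 is the no-effect control and ±100 the full control effect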
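Measured as rate of thallium-driven FluxOr signal in transduced U2OS cells carrying the 3.1 channel, read kinetically for 2 min upon stimulation; values are rate constants scaled to DMSO control wells.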
KB-V1 cytotox: kills drug-selected multidrug resistant KB-V1 cells | AID 1347076 | KB-V1 MDR cells viability, CellTiter-Glo, 72 h | 3.4% of 400,000 active | Potency, µM (titrated, usually from 46.1 µM), actives largely listed as cytotoxic; further: potency means the concentration at half of the fitted maximal effect; on the % scale 0 is the no-effect control and ±100 the full control effect; nearly all actives have a fitted effect of over 60% in size
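Drug-selected KB-V1 cells, grown in DMEM lacking phenol red with 10% FBS, receive compound titrations; after three days at 37 degrees C, surviving cell ATP is quantified by CellTiter-Glo luminescence and responses normalized and curve-fitted.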
MCF10A rerep: inducers of DNA re-replication in MCF 10A breast cells | MCF 10A DNA re-replication, Hoechst nuclear intensity, 48 h | Potency, µM (top dose mostly 46.1 µM), without a hit: at the highest dose activity, positive = re-replication, actives largely listed as activators | 2.9% of 350,000 active | AID 624296; further: potency means the concentration at half of the fitted maximal effect; % of control where 0% means no effect; nearly all actives have a fitted effect of over 50% in size
KB-3-1 cytotox: kills parental KB-3-1 adenocarcinoma cells | KB-3-1 viability, CellTiter-Glo ATP luminescence, 72 h | Potency, µM (doses to about 46.1 µM), most hits filed as cytotoxic | 1.4% of 400,000 active; further: potency means the concentration at half of the fitted maximal effect; on the % scale 0 is the no-effect control and ±100 the full control effect; nearly all actives have a fitted effect of over 60% in size
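Parental KB-3-1 viability, qHTS format: 72 h compound exposure, 37 °C; CellTiter-Glo; media-only wells and DMSO plates as controls; concentration-effect fits on corrected data.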
* marks the source's active call; other numbers are inactive results; i = inactive; u = inconclusive; x = not tested or not shown. Unless noted, the call rests on the fitted dose curve; in most records, active means well fitted curve in the direction sought with a large enough effect; inconclusive means small, poorly fitted or top-dose-only effect, or another doubt; inactive means no such curve, though single readings can be large; an effect the other way counts as inactive or inconclusive.

SMILES	SW480 rereplic	hERG WT inh	KCNH2 3.1 block	KB-V1 cytotox	MCF10A rerep	KB-3-1 cytotox
Cc1nc(N)nc(Nc2ccc(C#N)cc2)c1Br	116.4%	13.6	-13.7	i	-3.4%	i
CCCCCNC(=O)C(C#N)c1nc2ccccc2nc1N1CCCC1 (stereo not drawn)	u	-8.3	-0.8	i	10.3µM*	i
CCN1CCN(CCNC(=O)Nc2ccc([N+](=O)[O-])cc2)CC1	-0.8%	-10.4	-15.0	i	2.2%	i
O=C1C(=O)N(CNc2cccnc2)c2ccccc21	-2.8%	-1.1	10.4	i	3.6%	i
O=C(CSc1nnc(C2CC2)n1CC1CCCO1)Nc1ccc(Cl)cc1 (stereo not drawn)	2.8%	0.0	-5.1	i	0.5%	i
COc1ccccc1C1CC(=O)Nc2cc(C)c(C)cc21 (stereo not drawn)	20.6µM*	-5.6	5.8	9.2µM*	15.4%	16.4µM*
O=C(O)c1ccc(N2N=C(c3ccccc3)CC2c2ccccc2)cc1 (stereo not drawn)	u	-10.0	-4.7	i	2.31µM*	i
Cc1cc(-c2nn(-c3ccccc3F)cc2CN(C)CC(O)CO)c(C)s1 (stereo not drawn)	9.5%	9.8	-9.5	i	-5.1%	i
O=C(C1CC(=O)N(c2ccc3c(c2)OCCO3)C1)N1CCN(Cc2ccccc2F)CC1 (stereo not drawn)	-8.1%	1.5	-4.1	i	-6.0%	i
CCOC(=O)N1CCC(n2c(SCC(=O)N3CCCC3)nc3ccccc3c2=O)CC1	-2.4%	-3.8	-12.2	i	17.5%	i
O=C(Nc1ncc2c(n1)-c1ccccc1OC2)c1ccc(F)cc1	-3.7%	6.1	5.2	i	1.0%	u
COc1ccc(C)cc1-n1c(SCC(=O)N2CCOCC2)nc2ccccc2c1=O	x	-7.1	-7.8	i	x	i
COc1cccc(/C=N/NC(=O)COc2cccc3cccnc23)c1O	13µM*	4.9	-0.8	i	u	u
O=C(CCC1N=C2c3ccccc3N=C(SCc3ccc(Cl)cc3)N2C1=O)NCc1ccco1 (stereo not drawn)	u	-8.2	-20.7	6.51µM*	u	u
Cc1cccc(-n2ncc3c(N)ncnc32)c1	1.0%	-8.3	-9.2	8.2µM*	-1.5%	u
COc1cc(OC)c(NC(=O)CN2CCCN(Cc3ccccc3C)S2(=O)=O)cc1Cl	x	x	x	i	x	i
CCOC(=O)N1CCN(C(=O)COC(=O)c2ccc(N(C)C)cc2)CC1	-3.9%	-10.2	14.0	20.6µM*	-3.4%	i
Nc1c(C(=O)Nc2ccc3c(c2)OCCO3)nnn1Cc1ccc(Cl)cc1	-3.5%	18.2	-12.3	i	2.9%	i
CCCCCCCCSc1nnc(CSc2nc3nc(C)cc(C)n3n2)o1	-4.6%	1.1	11.8	2.59µM*	u	u
CCC(=O)OCOc1ccc(/C=C2/CCC(CN(C)C)C2=O)cc1 (stereo not drawn)	11.6µM*	-4.0	-16.8	u	u	u
CCOC(=O)c1c(C)nc2c(c1-c1ccccc1)C(=O)CCC2	-7.1%	-4.2	0.8	i	19.9%	i
Cc1ccc(Cl)cc1NC(=O)c1ccccc1OCC(=O)Nc1ccc(Cl)cc1	-31.5%	x	-22.5	i	9.2µM*	i
COc1cc(CN2CCc3nc(N4CCN(c5ncccn5)CC4)ncc3C2)cc(OC)c1OC	x	x	x	6.51µM*	x	u
c1csc(-c2nc3c4ccccc4c4ccccc4c3[nH]2)c1	2.3%	-2.6	14.3	u	u	u
O=C(NC1CCN(S(=O)(=O)c2ccc(F)cc2)CC1)c1cccnc1	0.5%	0.0	-2.6	i	-23.2%	i
Nc1nonc1-n1nnc(C(=O)N/N=C/c2cccnc2)c1CSC1=NCCS1	5.6%	-0.9	-0.7	i	18.4µM*	i
